Data reported in PubChem BioAssay (Tox21).
“And” between values parts separate entries of the source, which are not always exact repeats. Equal values may be shown once. Results filed as inconclusive are left out. Entries that show only a call come without a potency. Some structures have more than one record in an assay (separate samples or runs), and their calls can disagree. The source made the active and inactive calls. Calls follow the shape of the dose curve; as a rule, active = well fitted curve in the direction sought with a large enough effect in the repeat runs; inconclusive = weak or mixed curves; inactive = no such curve, though single readings can be large; an effect the other way counts as inactive or inconclusive.

Legend:
[1] = Human pregnane X receptor (PXR) small molecule agonists, qHTS cell viability counter screen (AID 1346977); also: nearly all actives have a fitted effect of over 50% in size; also: potency is read from the fitted curve at half-maximal effect
How it was run: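 Same-well viability read: CellTiter-Fluor added after 23 hr compound exposure, fluorescence measured 1 hr later. Cells were PXR-Luc HepG2 seeded at 2,000/well in 5% charcoal-stripped FBS medium, rested 5 hr before dosing at 37 C.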

[2] = Caspase-3/7 induction in CHO-K1 cells by small molecules, qHTS cell viability counter screen (AID 1346979); also: nearly all actives have a fitted effect of over 35% in size; also: potency is read from the fitted curve at half-maximal effect
How it was run: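 Cytotoxicity counter screen: CellTiter-Fluor added to compound-treated wild-type CHO-K1 cells at 16 h (37C, 5% CO2), fluorescence measured 1 h later; same wells as caspase-3/7 measurement.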

[3] = Caspase-3/7 induction in CHO-K1 cells by small molecules, qHTS assay (AID 1346980); also: nearly all actives have a fitted effect of over 15% in size; also: potency is read from the fitted curve at half-maximal effect
How it was run: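 Wild-type CHO-K1 cells exposed to compounds for 17hr at 37 C, 5% CO2. Caspase-3/7 activity then measured by Caspase-Glo 3/7 luminescence after 30min at room temperature.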

[4] = Caspase-3/7 induction in HepG2 cells by small molecules, qHTS cell viability counter screen (AID 1346981); also: nearly all actives have a fitted effect of over 30% in size; also: potency is read from the fitted curve at half-maximal effect
How it was run: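 Viability determined by CellTiter-Fluor fluorescence in HepG2 wells also used for the luminescent Caspase-Glo 3/7 read. Compounds were present for 16 hr at 37 C, 5% CO2 before reagent addition.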

[5] = molecular target: Nuclear receptor subfamily 1 group I member 2 (Homo sapiens) (UniProt O75469); test: Human pregnane X receptor (PXR) small molecule agonists, qHTS assay (AID 1346982); also: nearly all actives have a fitted effect of over 35% in size; also: potency is read from the fitted curve at half-maximal effect
Sequence of Nuclear receptor subfamily 1 group I member 2 (Homo sapiens) (O75469 whole entry, looked up): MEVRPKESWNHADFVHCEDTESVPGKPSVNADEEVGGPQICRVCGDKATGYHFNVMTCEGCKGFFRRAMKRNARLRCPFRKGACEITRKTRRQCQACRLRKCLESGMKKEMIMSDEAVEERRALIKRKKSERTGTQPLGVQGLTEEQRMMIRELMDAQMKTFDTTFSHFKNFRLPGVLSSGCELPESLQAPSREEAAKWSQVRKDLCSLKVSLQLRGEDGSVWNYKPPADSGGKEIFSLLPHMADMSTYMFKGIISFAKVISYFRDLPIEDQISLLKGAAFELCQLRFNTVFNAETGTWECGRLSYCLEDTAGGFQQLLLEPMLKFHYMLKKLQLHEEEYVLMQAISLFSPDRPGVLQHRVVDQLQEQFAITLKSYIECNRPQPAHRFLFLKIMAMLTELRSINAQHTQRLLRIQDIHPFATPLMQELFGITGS
How it was run: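 Compound-induced hPXR transactivation of a CYP3A4 luciferase reporter was scored in HepG2 PXR-Luc cells over 24 hr at 37 C, 5% CO2, by luminescence.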

[6] = molecular target: Cytochrome P450 2D6 (Homo sapiens) (UniProt P10635); test: Cytochrome P450 Family 2 Subfamily D Member 6 (CYP2D6) small molecule antagonists: luciferase reporter qHTS assay (AID 1671196); also: nearly all actives have a fitted effect of over 50% in size; also: potency is read from the fitted curve at half-maximal effect
Sequence of Cytochrome P450 2D6 (Homo sapiens) (P10635 whole entry, looked up): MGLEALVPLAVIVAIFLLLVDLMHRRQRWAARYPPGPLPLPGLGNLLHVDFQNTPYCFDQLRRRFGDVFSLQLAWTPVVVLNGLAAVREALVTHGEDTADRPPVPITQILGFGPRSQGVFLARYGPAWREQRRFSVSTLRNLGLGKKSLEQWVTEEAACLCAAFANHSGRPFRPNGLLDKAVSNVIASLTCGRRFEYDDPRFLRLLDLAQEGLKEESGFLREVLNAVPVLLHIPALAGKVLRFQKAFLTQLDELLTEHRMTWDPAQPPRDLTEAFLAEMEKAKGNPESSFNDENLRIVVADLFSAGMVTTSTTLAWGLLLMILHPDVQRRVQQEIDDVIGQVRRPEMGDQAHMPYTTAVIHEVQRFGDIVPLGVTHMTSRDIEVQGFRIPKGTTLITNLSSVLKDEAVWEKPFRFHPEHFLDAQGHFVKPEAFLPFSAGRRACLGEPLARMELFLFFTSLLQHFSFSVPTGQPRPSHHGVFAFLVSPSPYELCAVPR
How it was run: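 Each well received CYP2D6 with its proluciferin substrate and chemical, sat 10 min, then got NADPH regeneration solution for 1 h at room temperature. Luminescence in RLU served as the activity measure.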

[7] = molecular target: Cytochrome P450 2C19 (Homo sapiens) (UniProt P33261); test: Cytochrome P450 Family 2 Subfamily C Member 19 (CYP2C19) small molecule antagonists: luciferase reporter qHTS assay (AID 1671197); also: nearly all actives have a fitted effect of over 65% in size; also: potency is read from the fitted curve at half-maximal effect
Sequence of Cytochrome P450 2C19 (Homo sapiens) (P33261 whole entry, looked up): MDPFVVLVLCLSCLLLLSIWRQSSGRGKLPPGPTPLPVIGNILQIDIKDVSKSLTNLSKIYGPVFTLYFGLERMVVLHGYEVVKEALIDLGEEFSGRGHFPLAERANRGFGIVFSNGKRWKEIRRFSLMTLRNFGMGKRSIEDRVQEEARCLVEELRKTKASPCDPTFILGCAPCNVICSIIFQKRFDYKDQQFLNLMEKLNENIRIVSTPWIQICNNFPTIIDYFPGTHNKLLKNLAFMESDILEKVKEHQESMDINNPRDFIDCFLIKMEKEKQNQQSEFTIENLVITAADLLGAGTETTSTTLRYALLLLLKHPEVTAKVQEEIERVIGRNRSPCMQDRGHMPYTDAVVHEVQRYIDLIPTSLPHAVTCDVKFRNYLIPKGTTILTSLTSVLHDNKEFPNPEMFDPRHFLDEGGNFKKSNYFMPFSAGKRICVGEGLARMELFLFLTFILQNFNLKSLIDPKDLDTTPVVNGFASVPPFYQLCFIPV
How it was run: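 P450-Glo CYP2C19 system: enzyme-substrate mix with compound 10 min at room temperature, then NADPH regeneration solution, 1 h at 37C. Proluciferin-to-luciferin conversion detected by luminescence after 20 min with detection reagent; ketoconazole as positive control.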

[8] = molecular target: Cytochrome P450 2C9 (Homo sapiens) (UniProt P11712); test: Cytochrome P450 Family 2 Subfamily C Member 9 (CYP2C9) small molecule antagonists: luciferase reporter qHTS assay (AID 1671198); also: nearly all actives have a fitted effect of over 50% in size; also: potency is read from the fitted curve at half-maximal effect
Sequence of Cytochrome P450 2C9 (Homo sapiens) (P11712 whole entry, looked up): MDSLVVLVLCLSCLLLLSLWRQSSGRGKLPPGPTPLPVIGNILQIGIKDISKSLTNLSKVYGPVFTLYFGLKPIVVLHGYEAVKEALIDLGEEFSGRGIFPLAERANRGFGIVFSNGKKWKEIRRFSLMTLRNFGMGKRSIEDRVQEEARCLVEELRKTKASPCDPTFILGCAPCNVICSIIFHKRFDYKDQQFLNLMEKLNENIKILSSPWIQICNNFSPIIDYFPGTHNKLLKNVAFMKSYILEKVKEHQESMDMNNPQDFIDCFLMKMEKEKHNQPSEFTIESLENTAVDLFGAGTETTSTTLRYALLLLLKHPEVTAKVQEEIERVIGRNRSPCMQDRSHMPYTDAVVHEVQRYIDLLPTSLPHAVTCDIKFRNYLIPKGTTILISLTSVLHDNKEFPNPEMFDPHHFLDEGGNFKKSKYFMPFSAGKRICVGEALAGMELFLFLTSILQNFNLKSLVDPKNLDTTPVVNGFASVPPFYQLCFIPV
How it was run: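 P450-Glo proluciferin substrate with CYP2C9 enzyme; 10 min RT preincubation, then NADPH regeneration 1 h at 37C; luciferin detection reagent 20 min RT, luminescence in relative luminescence units.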

[9] = molecular target: Cytochrome P450 1A2 (Homo sapiens) (UniProt P05177); test: Cytochrome P450 Family 1 Subfamily A Member 2 (CYP1A2) small molecule antagonists: luciferase reporter qHTS assay (AID 1671199); also: nearly all actives have a fitted effect of over 50% in size; also: potency is read from the fitted curve at half-maximal effect
Sequence of Cytochrome P450 1A2 (Homo sapiens) (P05177 whole entry, looked up): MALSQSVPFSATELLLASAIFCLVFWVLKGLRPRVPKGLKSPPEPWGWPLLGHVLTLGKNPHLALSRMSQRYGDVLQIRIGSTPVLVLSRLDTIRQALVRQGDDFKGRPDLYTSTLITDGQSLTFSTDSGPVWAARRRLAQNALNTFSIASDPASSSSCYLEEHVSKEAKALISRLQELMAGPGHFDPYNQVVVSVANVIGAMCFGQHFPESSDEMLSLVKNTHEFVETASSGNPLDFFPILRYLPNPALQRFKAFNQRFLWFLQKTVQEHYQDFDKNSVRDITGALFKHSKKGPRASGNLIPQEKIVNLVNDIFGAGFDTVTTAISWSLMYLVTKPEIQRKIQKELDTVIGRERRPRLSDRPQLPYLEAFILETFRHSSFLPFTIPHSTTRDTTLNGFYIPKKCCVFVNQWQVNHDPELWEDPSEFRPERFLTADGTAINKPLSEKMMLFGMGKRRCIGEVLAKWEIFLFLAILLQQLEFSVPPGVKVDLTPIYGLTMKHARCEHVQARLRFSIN
How it was run: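 Enzymatic CYP1A2 assay, human, luminescent: 10 min compound–enzyme–substrate preincubation, 1 h NADPH-dependent turnover, 20 min detection step, room temperature throughout. Reduced light indicates lower CYP1A2 activity.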

[10] = molecular target: Voltage-gated inwardly rectifying potassium channel KCNH2 (Homo sapiens) (UniProt Q12809); test: Human Ether-a-go-go-Related Gene (hERG) channel small molecule antagonists: fluorescence cell-based qHTS assay (AID 1671200); also: nearly all actives have a fitted effect of over 50% in size; also: potency is read from the fitted curve at half-maximal effect
Sequence of Voltage-gated inwardly rectifying potassium channel KCNH2 (Homo sapiens) (Q12809 whole entry, looked up): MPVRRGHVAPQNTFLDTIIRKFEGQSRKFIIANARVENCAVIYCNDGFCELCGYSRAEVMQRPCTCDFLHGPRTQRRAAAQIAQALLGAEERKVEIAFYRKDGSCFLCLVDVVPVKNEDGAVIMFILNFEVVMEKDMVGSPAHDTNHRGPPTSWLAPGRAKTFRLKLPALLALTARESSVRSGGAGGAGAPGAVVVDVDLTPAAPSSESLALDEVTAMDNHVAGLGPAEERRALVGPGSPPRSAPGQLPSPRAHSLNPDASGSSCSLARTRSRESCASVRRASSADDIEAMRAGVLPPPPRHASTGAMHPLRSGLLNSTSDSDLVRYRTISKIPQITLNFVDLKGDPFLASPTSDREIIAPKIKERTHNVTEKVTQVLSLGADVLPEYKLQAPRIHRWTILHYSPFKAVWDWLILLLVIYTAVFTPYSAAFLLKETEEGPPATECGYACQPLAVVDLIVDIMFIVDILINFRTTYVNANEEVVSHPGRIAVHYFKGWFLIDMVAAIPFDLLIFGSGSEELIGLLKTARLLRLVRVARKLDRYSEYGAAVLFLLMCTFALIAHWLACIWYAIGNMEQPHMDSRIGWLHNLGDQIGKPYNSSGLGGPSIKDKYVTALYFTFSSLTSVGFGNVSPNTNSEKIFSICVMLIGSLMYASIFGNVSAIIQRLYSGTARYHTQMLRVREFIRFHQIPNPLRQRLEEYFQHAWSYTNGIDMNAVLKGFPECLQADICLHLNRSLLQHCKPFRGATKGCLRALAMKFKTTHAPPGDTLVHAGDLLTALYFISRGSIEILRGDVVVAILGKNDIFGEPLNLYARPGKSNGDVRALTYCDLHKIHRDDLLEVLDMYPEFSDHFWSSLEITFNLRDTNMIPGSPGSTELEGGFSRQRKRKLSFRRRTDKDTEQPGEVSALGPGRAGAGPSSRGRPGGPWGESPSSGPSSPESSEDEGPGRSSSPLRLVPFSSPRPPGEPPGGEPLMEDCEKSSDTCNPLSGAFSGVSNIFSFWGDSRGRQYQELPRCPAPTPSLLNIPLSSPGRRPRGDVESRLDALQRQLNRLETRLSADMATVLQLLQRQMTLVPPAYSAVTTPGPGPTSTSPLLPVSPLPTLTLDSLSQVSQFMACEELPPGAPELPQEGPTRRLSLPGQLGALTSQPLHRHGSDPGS
How it was run: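 Thallium flux as potassium surrogate: FluxOR II dye loaded 1 h at room temperature into hERG-expressing U2OS cells, then stimulus buffer added after 10 min. Kinetic 480 nm excitation/540 nm emission read, 2 min.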

[11] = molecular target: Cytochrome P450 3A4 (Homo sapiens) (UniProt P08684); test: Cytochrome P450 Family 3 Subfamily A Member 4 (CYP3A4) small molecule antagonists: luciferase reporter qHTS assay (AID 1671201); also: nearly all actives have a fitted effect of over 50% in size; also: potency is read from the fitted curve at half-maximal effect
Sequence of Cytochrome P450 3A4 (Homo sapiens) (P08684 whole entry, looked up): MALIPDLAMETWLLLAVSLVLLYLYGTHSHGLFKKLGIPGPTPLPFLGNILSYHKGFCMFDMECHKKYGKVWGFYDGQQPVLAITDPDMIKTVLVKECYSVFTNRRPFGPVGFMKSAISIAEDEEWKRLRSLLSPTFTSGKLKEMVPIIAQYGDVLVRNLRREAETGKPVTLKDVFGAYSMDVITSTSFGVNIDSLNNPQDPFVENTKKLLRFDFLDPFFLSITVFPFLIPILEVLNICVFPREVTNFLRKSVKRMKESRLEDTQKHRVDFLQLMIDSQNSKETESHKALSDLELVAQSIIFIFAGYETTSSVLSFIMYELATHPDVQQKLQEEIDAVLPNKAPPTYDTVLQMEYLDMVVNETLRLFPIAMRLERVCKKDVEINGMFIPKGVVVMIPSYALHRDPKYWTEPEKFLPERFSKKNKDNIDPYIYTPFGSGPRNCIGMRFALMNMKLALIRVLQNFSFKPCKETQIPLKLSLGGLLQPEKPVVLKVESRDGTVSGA
How it was run: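 Recombinant human CYP3A4 converts a proluciferin substrate to luciferin over 1 h at room temperature after NADPH regeneration solution is added (compound preincubated 10 min); detection reagent stops reaction, luminescence read 20 min later as relative units.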

[12] = molecular target: Nuclear receptor subfamily 1 group I member 2 (Rattus norvegicus) (UniProt Q9R1A7); test: Rat pregnane X receptor (rPXR) activation by small molecules, qHTS assay (AID 1346983); settings: rPXR luciferase reporter cells, One-Glo luminescence, 24 h; stronger effect = higher value; also: nearly all actives have a fitted effect of over 20% in size
Sequence of Nuclear receptor subfamily 1 group I member 2 (Rattus norvegicus) (Q9R1A7 whole entry, looked up): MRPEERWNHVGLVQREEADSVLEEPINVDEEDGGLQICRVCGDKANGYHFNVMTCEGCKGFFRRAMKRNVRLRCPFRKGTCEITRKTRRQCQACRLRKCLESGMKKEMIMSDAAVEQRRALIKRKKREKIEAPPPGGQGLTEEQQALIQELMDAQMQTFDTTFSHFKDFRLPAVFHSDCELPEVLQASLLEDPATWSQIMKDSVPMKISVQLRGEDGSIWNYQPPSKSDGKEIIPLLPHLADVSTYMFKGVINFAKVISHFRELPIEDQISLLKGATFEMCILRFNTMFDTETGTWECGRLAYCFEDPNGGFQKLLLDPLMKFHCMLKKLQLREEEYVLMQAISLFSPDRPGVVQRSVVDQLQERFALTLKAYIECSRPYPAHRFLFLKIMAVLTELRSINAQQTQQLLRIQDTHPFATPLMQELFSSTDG
How it was run: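 Cell-based rPXR activation assay: rPXR cells, 2,000 per well, rested 5hr at 37 C, then exposed to compounds in DMSO for 24 hr at 37 C. Luciferase activity read by One-Glo luminescence after 30 min at room temperature.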

[13] = Caspase-3/7 induction in HepG2 cells by small molecules, qHTS assay (AID 1346978); also: nearly all actives have a fitted effect of over 15% in size
How it was run: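 Wild-type HepG2 cells, 2,000/well, settled 5 hr at 37 C and 5% CO2, then compound-treated for 17 hr; caspase-3/7 activity read by luminescent Caspase-Glo 3/7 after 30 min at room temperature.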

[14] = molecular target: Nuclear receptor subfamily 1 group I member 2 (Homo sapiens) (UniProt O75469); test: CYP3A4 induction through human pregnane X receptor (PXR) by small molecules, qHTS assay (AID 1346984); also: nearly all actives have a fitted effect of over 40% in size
How it was run: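 Readings come from a luciferase reporter: DPX-2 cells, which are HepG2 cotransfected with PXR and a CYP3A4-promoter construct, were exposed to test compounds for 24 h at 37C before One-Glo detection.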

[15] = molecular target: Nuclear receptor subfamily 1 group I member 2 (Homo sapiens) (UniProt O75469); test: Human pregnane X receptor (PXR) activation by small molecules, qHTS assay (AID 1346985); also: potency is read from the fitted curve at half-maximal effect; nearly all actives have a fitted effect of over 40% in size
How it was run: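 DPX-2 cells (HepG2 co-transfected with a PXR response element and a CYP3A4-promoter luciferase construct) were seeded at 2,000 per well, rested 5 hr at 37C, then exposed to DMSO-dissolved compounds for 24 hr. Activation was read as luciferase luminescence.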

Structure (SMILES) | Potency [1] | Potency [2] | Potency [3] | Potency [4] | Potency [5] | Potency [6] | Potency [7] | Potency [8] | Potency [9] | Potency [10] | Potency [11] | max activation [12] | Potency [13] | Potency [14] | Potency [15]
CCCC(=O)c1ccccc1 | inactive | inactive | inactive | inactive | inactive | 31.7 µM (active) | inactive | inactive | inactive | inactive | inactive |  |  |  | 
Clc1ccc2c(c1)C(N1CCNCC1)=Nc1ccccc1O2 | 29.8 µM (active) | inactive | inactive | inactive | inactive | 3.99 µM (active) and 3.09 µM (active) | 63.3 µM (active) and inactive | 17.8 µM (active) and inactive |  | 43.6 µM (active) and 19 µM (active) | 7.96 µM (active) and 4.9 µM (active) |  |  |  | 
CCCCCCC(O)CCCCCCCCCCC(=O)O (centres undefined) | inactive | inactive | inactive | inactive | inactive | inactive | inactive | inactive | inactive | inactive | inactive |  |  |  | 
CC1=C(C=O)C(C)(C)CC=C1 | inactive | inactive | inactive | inactive | inactive | inactive |  | inactive | inactive | inactive |  |  |  |  | 
Cc1cc(OCCOCC[N+](C)(C)Cc2ccccc2)ccc1C(C)(C)CC(C)(C)C | 54.2 µM (active) | 43 µM (active) | inactive | 54.2 µM (active) | inactive | 17.7 µM (active) and 13.8 µM (active) | 39.7 µM (active) | 62.9 µM (active) | inactive | 688 nM (active) and 756 nM (active) | inactive |  |  |  | 
CCc1ccc(C(c2ccc(CC)cc2)C(Cl)Cl)cc1 | inactive | inactive | inactive | inactive | 31.1 µM (active) and 24.3 µM (active) | inactive | 6.43 µM (active) and 3.56 µM (active) | 14.4 µM (active) and 12.6 µM (active) | 40.6 µM (active) | inactive | inactive |  |  |  | 
CC1COc2c(N3CCN(C)CC3)c(F)cc3c(=O)c(C(=O)O)cn1c23 (centres undefined) | inactive | inactive | inactive | inactive |  | inactive | inactive | inactive | inactive | inactive |  | -3.36% (inactive) |  |  | 
COC(c1ccccc1)(c1ccccc1)[C@H](Oc1nc(C)cc(C)n1)C(=O)O |  | inactive | inactive | inactive | inactive | inactive | inactive | inactive | 17.4 µM (active) | inactive |  | -2.41% (inactive) | inactive | inactive | 10 µM (active)
c1cc(C(c2ccc(OCC3CO3)cc2)C(c2ccc(OCC3CO3)cc2)c2ccc(OCC3CO3)cc2)ccc1OCC1CO1 (centres undefined) |  | inactive | 28.3 µM (active) | inactive | 40 µM (active) and 7.69 µM (active) | 46.5 µM (active) and inactive | 104 µM (active) and 56.4 µM (active) | 10.4 µM (active) and 22.4 µM (active) | inactive | inactive | inactive |  | inactive |  | 
CCC[C@H](N[C@@H](C)C(=O)N1[C@H](C(=O)O)C[C@@H]2CCCC[C@@H]21)C(=O)OCC | inactive | inactive | inactive | inactive | inactive | inactive | inactive | inactive | 17.4 µM (active) and inactive | inactive | inactive |  |  |  | 
O=C(Nc1ccccc1SSc1ccccc1NC(=O)c1ccccc1)c1ccccc1 | inactive | 24.5 µM (active) and 27.3 µM (active) | inactive |  | 48.8 µM (active) and 30.6 µM (active) | inactive | 3.19 µM (active) and 2.52 µM (active) | 505 nM (active) and 564 nM (active) | 8.01 µM (active) and 8.94 µM (active) | inactive | 2.01 µM (active) and 5.03 µM (active) |  |  |  | 
O=C(O)c1cn(-c2ccc(F)cc2)c2cc(N3CCNCC3)c(F)cc2c1=O | inactive | inactive | inactive | inactive |  | inactive | inactive | inactive | inactive | inactive | inactive | -0.0913% (inactive) |  |  | 
